HCV inh – HCV inhibition; Huh7.5.1 HCVcc-Cre infection, luciferase reporter, 44 h; 3.4% of 340,000 active; AID 651820; Potency, µM (top dose mostly 41.8 µM), without a hit: at the top dose activity change, negative = inhibition, most hits filed as inhibitors; also: potency is read from the fitted curve at half-maximal effect; % is scaled to controls: 0 for no effect and ±100 for the full control effect
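Compounds are dispensed onto cells plated 4 h earlier at 1,000 per well, with HCVcc-Cre virus (about 0.5 moi) added next. Following 44 h of culture, luminescent signal is measured for 15 sec after 15 min with substrate at room temperature.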
HCMV antiviral – inhibitors of human cytomegalovirus. HFF cells, HCMV-luciferase reporter, 72 h; active compounds read low. activity change, negative = inhibition, % at 57.5 µM. 4.5% of 410,000 active. AID 1259415; in the data active = activity change below about -60%; inconclusive = no clear call, values can overlap the other calls; inactive = above about -39%; also: % is scaled to controls: 0 for no effect and ±100 for the full control effect
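Two compound doses tested in HFFs infected with HCMV-luciferase, MOI 1 PFU/cell, 72 h at 37C. Lysate luminescence read with OneGlo; data normalized against buffer-only and 10uM Salinomycin inhibitor controls.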
Pf growth 48h – P. falciparum growth inhibition at 48 hours (one generation); P. falciparum luciferase growth in erythrocytes, 48 h; Potency, µM (top dose mostly 28.7 µM), for the others: top-dose activity change, negative = inhibition, actives largely listed as inhibitors; 5.9% of 310,000 active; also: potency is read from the fitted curve at half-maximal effect; % is scaled to controls: 0 for no effect and ±100 for the full control effect
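In quantitative HTS format, infected erythrocytes bearing luciferase-reporter parasites were treated for a single generation at 37 C. Luminescence after adding detection reagent served as the growth measure.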
Sm TGR inh – S. mansoni TGR enzyme inhibition | Q962Y6 | purified TGR, DTNB reduction, TNB absorbance 405 nm | Potency, µM (doses to about 114 µM), for inactives: top-dose activity change, negative = inhibition, most hits filed as inhibitors | 3% of 360,000 active | AID 485364; also: potency is read from the fitted curve at half-maximal effect; % is scaled to controls: 0 for no effect and ±100 for the full control effect; nearly all actives have a fitted effect of over 60% in size
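TGR 20 nM + NADPH 100 uM (dispensed conc.), cpd preinc 15 min RT; start with NADPH (500 uM addition) then DTNB (15 mM addition). Kinetic TNB absorbance, 405 nm filter. Four-parameter Hill fit across titration.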
SARS PLP yeast – inhibitors of SARS-CoV papain-like protease in yeast | Potency, µM (top dose mostly 32.9 µM), for inactives: at the top dose activity, positive = growth rescue, most hits filed as activators | S. cerevisiae expressing SARS-CoV PLpro, growth rescue | 0.19% of 330,000 active; calls by dose curve; also: potency is read from the fitted curve at half-maximal effect; 0% is about no effect; nearly all actives have a fitted effect of over 55% in size
Pf growth 96h – P. falciparum growth inhibition at 96 hours; P. falciparum luciferase reporter growth, 96 h; Potency, µM (series often up to 28.7 µM), for the others: top-dose activity change, negative = inhibition, most hits filed as inhibitors; AID 504834; 6.9% of 320,000 active; also: potency is read from the fitted curve at half-maximal effect; % is scaled to controls: 0 for no effect and ±100 for the full control effect
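Infected RBCs, 2% Hct / 0.05% parasitemia final; luciferase-reporter P. falciparum; cpd 96 h, 37 C, 5% CO2; luciferase detection reagent; luminescence.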
The depositor's hits bear a star. An excerpt weighted towards active compounds, which were near 15% of everything screened. Unless noted, calls follow the shape of the dose curve; as a rule, active = well fitted curve in the direction sought with a large enough effect; inconclusive = small, poorly fitted or top-dose-only effect, or another doubt; inactive = no such curve, though single readings can be large; an effect the other way counts as inactive or inconclusive.

What do the screens show for `CCc1nn(-c2cc(Cl)ccc2OC)c2c1C(=O)CCC2`?
HCV inh: 14µM*; HCMV antiviral: -7; Pf growth 48h: 5%; Sm TGR inh: 10%; SARS PLP yeast: 0%; Pf growth 96h: inconclusive

What do the screens show for `Cc1ccc(NC(=O)CSc2nnc(-c3ccncc3)o2)cc1C`?
HCV inh: 2%; HCMV antiviral: -11; Pf growth 48h: 32%; Sm TGR inh: 18%; SARS PLP yeast: 0%; Pf growth 96h: -29%

Results for CC(C)(CCl)C(=O)Nc1ccc(C(F)(F)F)cc1 ?
HCV inh: 5%; HCMV antiviral: -76*; Pf growth 48h: -9%; Sm TGR inh: -18%; SARS PLP yeast: -1%; Pf growth 96h: -5%

What do the screens show for `O=C(CCN1C(=O)/C(=C\C=C\c2ccccc2)SC1=S)Nc1cccc(C(=O)O)c1`?
HCV inh: 15%; HCMV antiviral: 57; Pf growth 48h: 39%; Sm TGR inh: -36%; SARS PLP yeast: 2%; Pf growth 96h: inconclusive

Results for Cc1cccc(-n2c(O)c(C=Nc3ccc(O)cc3)c3ccccc3c2=O)n1 ?
HCV inh: 1%; HCMV antiviral: -39; Pf growth 48h: -13%; Sm TGR inh: -12%; SARS PLP yeast: 3%; Pf growth 96h: -34%

What do the screens show for `COc1ccc(C2=NOC(C(=O)NCCN3CCOCC3)C2)cc1` (stereo unspecified)?
HCV inh: 18%; HCMV antiviral: 34; Pf growth 48h: inconclusive; Sm TGR inh: 2%; SARS PLP yeast: -3%; Pf growth 96h: 27%

Results for COc1ccccc1C(=O)COC(=O)C1CCN(S(=O)(=O)c2ccccc2)CC1 ?
HCMV antiviral: -33

What do the screens show for `Cc1nc2ccc(-c3nc4ccccc4o3)cc2[nH]1`?
HCV inh: inconclusive; HCMV antiviral: 139; Pf growth 48h: 168%; Sm TGR inh: 13%; SARS PLP yeast: -41%; Pf growth 96h: inconclusive

How did COc1cccc(-c2c(C(=O)N/N=C(\C)c3cccnc3)nnn2-c2nonc2N)c1 do in these assays?
HCV inh: 8%; HCMV antiviral: -1; Pf growth 48h: 4%; Sm TGR inh: 3%; SARS PLP yeast: 2%; Pf growth 96h: 10%

How did CCOc1ccc(N(CC(=O)NCc2ccccc2)S(=O)(=O)c2c(C)noc2C)cc1 do in these assays?
HCV inh: -15%; HCMV antiviral: -32; Sm TGR inh: 2%; SARS PLP yeast: -6%; Pf growth 96h: inconclusive

Results for CCc1nnc(N/N=C/c2ccccc2Cl)n1N ?
HCV inh: 1%; HCMV antiviral: -3; Pf growth 48h: 36%; Sm TGR inh: 14%; SARS PLP yeast: -14%; Pf growth 96h: inconclusive

How did Cc1ccc(N(Cc2cc(=O)[nH]c3ccccc23)C(=O)CCl)c(C)c1 do in these assays?
HCV inh: inconclusive; HCMV antiviral: -97*; Pf growth 48h: 9.3µM*; Sm TGR inh: 13µM*; SARS PLP yeast: -1%; Pf growth 96h: 6.6µM*

How did CCN1CCN(c2cc(C)c3cc(NC(=S)NCc4cccs4)ccc3n2)CC1 do in these assays?
HCV inh: inconclusive; HCMV antiviral: -11; Pf growth 48h: inconclusive; Sm TGR inh: inconclusive; SARS PLP yeast: 0%; Pf growth 96h: inconclusive

How did NC1=NC[C@H](Cc2ccccc2)N1CCc1cccc(F)c1 do in these assays?
HCV inh: 13%; HCMV antiviral: 9; Pf growth 48h: 5.9µM*; Sm TGR inh: 9%; SARS PLP yeast: 8%; Pf growth 96h: 3.7µM*

What do the screens show for `COc1cccc(-c2cc(C(=O)NCc3ccccc3)[nH]n2)c1`?
HCMV antiviral: 52; Sm TGR inh: 14%

Results for O=S(Cc1ccccc1)CC(O)(c1ccc(Cl)cc1)c1ccc(Cl)cc1 (stereo unspecified) ?
HCV inh: -15%; HCMV antiviral: -92*; Pf growth 48h: inconclusive; Sm TGR inh: 3%; SARS PLP yeast: -39%; Pf growth 96h: inconclusive

Results for CCOc1cc(S(=O)(=O)NCCc2ccccc2C)c(OCC)cc1-n1cnnn1 ?
HCV inh: inconclusive; HCMV antiviral: -24; Pf growth 48h: inconclusive; Sm TGR inh: 0%; SARS PLP yeast: -1%; Pf growth 96h: inconclusive

Results for C=CCn1c(SCC(=O)OCC)nc2cc(C(=O)NCc3ccco3)ccc2c1=O ?
HCV inh: inconclusive; HCMV antiviral: 68; Sm TGR inh: 5%; SARS PLP yeast: 6%; Pf growth 96h: 7.4µM*

How did CCCCc1c(-c2ccc(OC)c(OC)c2)ncn1CCc1ccccc1OC do in these assays?
HCMV antiviral: -94*

Results for CCC[C@H]1CN(Cc2cccnc2)C(=O)[C@@H]1CC(=O)Nc1ccc(Br)cc1 ?
HCMV antiviral: -32

Results for Cc1ccsc1C(=O)N1CCC1(C)C(=O)NS(=O)(=O)c1ccccc1 (stereo unspecified) ?
HCMV antiviral: 9

How did COc1ccc(C(c2nnnn2CC2CCCO2)N2CCC(C(N)=O)CC2)cc1 (stereo unspecified) do in these assays?
HCV inh: 11%; HCMV antiviral: -17; Pf growth 48h: 10%; Sm TGR inh: -10%; SARS PLP yeast: -17%; Pf growth 96h: -17%

Results for Cc1cc(C)c(NC(=O)CSc2nc3nc(C)cc(C)n3n2)c(C)c1 ?
HCMV antiviral: -8; Sm TGR inh: -12%

Results for Cc1ccc(S(=O)(=O)c2ccc([N+](=O)[O-])cn2)cc1 ?
HCV inh: inconclusive; HCMV antiviral: -95*; Pf growth 48h: inconclusive; Sm TGR inh: 0.1µM*; SARS PLP yeast: -12%; Pf growth 96h: inconclusive

What do the screens show for `O=S(=O)(c1ccccc1)c1ccc(C(F)(F)F)cn1`?
HCV inh: 30%; HCMV antiviral: 3; Pf growth 48h: 15%; Sm TGR inh: 14µM*; SARS PLP yeast: 3%; Pf growth 96h: 3%

Results for CCOC(=O)N1CCN(Cc2nc3cc([N+](=O)[O-])ccc3n2C(C)C)CC1 ?
HCMV antiviral: -7; Sm TGR inh: 3%

Results for CCN(CC)CCn1c(=N)n(CC(O)c2ccco2)c2ccccc21 (stereo unspecified) ?
HCV inh: -23%; HCMV antiviral: -32; Pf growth 48h: inconclusive; Sm TGR inh: -1%; SARS PLP yeast: 17%; Pf growth 96h: inconclusive
